Compound activity deposited in PubChem by several laboratories.
In the library only some 1.6% were active in any assay of this set; here they are far more common.
Vc quorum ag: quorum light induction in luxS cqsA deficient V. cholerae. activation, % at 18.7 µM. V. cholerae BH1578 lux reporter, luminescence, 6 h. AID 588436. 350,000 tested, 0.16% active; in the data active = activation mostly above about 9.7%, no sharp cut-off; inconclusive = no clear call, values can overlap the other calls; inactive = mostly below about 3.7%
PrPC TRFRET: reduces human prion protein on the cell surface | P04156 | cell surface PrPC, TR-FRET read-out | inhibition, % at 13.8 µM | 370,000 tested, 0.43% active | AID 720596; in the data active = inhibition above about 24%; also: 0% = median of the test wells and 100% = reference compound wells
PrP UTR inh: suppresses PrP 5' UTR mRNA reporter expression; cell-based PrP 5' UTR mRNA reporter, plate reader; 340,000 tested, 0.35% active; AID 488862; inhibition, % (test concentration not listed); in the data active = inhibition above about 52%; also: 0 = median of the neutral control wells
PriA SSB inh: inhibitors of Klebsiella pneumoniae PriA binding to SSB C-terminal tail; AlphaScreen SSBct-PriA binding, biotinylated peptide; 430,000 tested, 0.6% active; inhibition, % at 33 µM; in the data active = inhibition mostly above about 37%, no sharp cut-off; inactive = mostly below about 20%;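 also: plate controls were negative control peptide for no effect and reference peptide for full effect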
PfHsp40 rescue: restores yeast growth despite PfHsp40 toxicity; S. cerevisiae expressing PfHsp40, growth rescue, ATP luminescence; growth rescue, % at 12.5 µM; 340,000 tested, 0.68% active; AID 504582; in the data active = growth rescue above about 28%, passing the limit was not always enough; inconclusive = no clear call, values can overlap the other calls;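 also: yeast W303a lacking pdr1 and pdr3 grown in galactose medium; growth measured after three days at 30 °C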
SARS 3CLpro inh: SARS-CoV 3CLpro protease inhibition. inhibition, % at 6 µM. AID 1706. P0C6X7. recombinant SARS-CoV 3CLpro, quenched FRET peptide cleavage. 290,000 tested, 0.14% active; in the data active = inhibition above about 12%
PrP 5UTR single: prion 5' UTR mRNA inhibition, cherry-pick retest; shares compounds with PrP UTR inh; cell-based prion protein 5' UTR reporter, plate reader; inhibition, % at 2.5 µM; 1,100 tested, 48% active; in the data active = inhibition above about 54%; inconclusive = no clear call, values can overlap the other calls
* hit, by the source's call; i = inactive; ? = inconclusive; · = no result shown.

SMILES	Vc quorum ag	PrPC TRFRET	PrP UTR inh	PriA SSB inh	PfHsp40 rescue	SARS 3CLpro inh	PrP 5UTR single
COc1cccc(/C=C2\SC(=S)N(NS(=O)(=O)c3ccccc3)C2=O)c1OC	i	-2.5	-12.7	-4.8	10.6	3.9	·
CCc1nnc2ccc(N3CCN(C(=O)Nc4cc(F)ccc4F)CC3)nn12	·	·	·	-4.0	·	·	·
Cc1c(C(=O)OCc2ccccc2)[nH]c2c1C(=O)CC(c1ccco1)C2 (stereo unspecified)	-0.2	·	62.2*	2.7	1.1	2.8	87.2*
CCCNS(=O)(=O)c1cccc(C(=O)OCc2cc(=O)oc3cc(OC)ccc23)c1	-0.3	-7.2	57.2*	-2.9	0.2	-0.2	69.2*
CCCCCCCCn1c(=O)[nH]c2ccccc21	·	·	·	-12.0	·	·	·
COc1ccccc1/C=C/CN1CCN(Cc2ccc(C)o2)C(CCO)C1 (stereo unspecified)	-0.5	-4.0	-24.2	25.5	0.5	0.6	·
Cc1ccc(S(=O)(=O)Nc2ccccn2)c(C)c1	0.8	-9.7	·	·	·	·	·
O=C(Nc1ccn2nccc2c1)Nc1ccccc1Cl	·	·	·	15.0	·	·	·
CCOc1ccccc1OCCCC(=O)N1CCN(S(=O)(=O)c2ccc(Cl)cc2)CC1	i	-6.1	87.2*	-1.6	9.9	·	-10.4
C[C@@H]1CN([C@H](C)CO)C(=O)c2cc(NS(=O)(=O)c3cn(C)cn3)ccc2O[C@@H]1CN(C)S(C)(=O)=O	-1.5	1.6	-28.6	-1.2	0.2	·	·
Cc1nn(-c2ccccc2)c(N)c1N=Nc1ccccc1	-0.3	-12.5	-169.2	58.3	21.4	-0.3	·
O=C(O)c1ccc(NN=Cc2ccc3ncccc3c2)cc1	·	·	·	-12.1	·	·	·
CSCC(C)(O)CNC(=O)CSCc1ccccc1 (stereo unspecified)	·	·	·	-25.0	·	·	·
CC(C)(C)c1csc(=O)[nH]1	·	·	·	-11.0	·	·	·
O=C(NCCC1CCCCN1S(=O)(=O)c1ccccc1)C(=O)NCc1ccccc1F (stereo unspecified)	-0.7	-8.5	-3.1	-12.4	0.7	·	·
O=C(NCCCn1ccnc1)Nc1ccccc1	·	·	·	53.1	·	·	·
COc1ccc(CC(=O)NCC#CCOc2ccccc2C(N)=O)cc1OC	·	·	·	-8.0	·	·	·
C[C@]12CCC(=O)C[C@@H]1CC[C@@H]1[C@@H]2CC[C@]2(C)C=CC[C@@H]12	8.3	-3.4	66.5*	-13.8	0.2	1.2	9.1
Cc1ccc2[nH]c(=O)c(C=O)cc2c1	·	·	·	1.0	·	·	·
CCCN1CCCc2cc(CCNS(=O)(=O)c3cc(C)c(OC)c(C)c3)ccc21	·	·	·	63.0	·	·	·
COc1ccc(C2=Nn3c(nnc3-c3ccccc3OC)SC2)cc1OC1CCOC1 (stereo unspecified)	-0.7	12.0	80.8*	0.7	-0.3	·	82.9*
COc1cc(C2c3cc4c(cc3OC(NNC(N)=O)C2C)OCO4)cc(OC)c1OC (stereo unspecified)	5.6	11.0	52.3*	·	-1.8	·	86.8*
O=C(O)c1ccccc1-[n+]1c(-c2ccccc2)cc(-c2ccccc2)cc1-c1ccccc1	·	·	·	6.2	·	·	·
COc1ccc(C(C#N)=C2C=CC(=NO)C(C)=C2Cl)cc1	i	1.4	71.3*	4.0	-1.2	·	-34.9
CCOCC(=O)N[C@@H](C)Cc1cccs1	·	·	·	-12.0	·	·	·
SMILES	Vc quorum ag	PrPC TRFRET	PrP UTR inh	PriA SSB inh	PfHsp40 rescue	SARS 3CLpro inh	PrP 5UTR single
Nc1ccc(Oc2cccc(Oc3ccc(N)cc3)c2)cc1	-1.3	9.6	67.2*	22.4	0.0	2.0	75.0*
COC(=O)c1ccc(Oc2nc(C)cc(Oc3ccccc3)n2)cc1	-0.3	6.5	-26.5	-31.9	1.8	3.6	·
COc1ccccc1C(=O)NNC(=O)CCN1C(=O)/C(=C/c2ccc(C)cc2)SC1=S	·	·	·	2.0	·	·	·
CCCN1CCN(CC(=O)Nc2nnc(C)s2)CC1	-0.6	0.7	52.0*	-12.4	0.6	1.4	-7.0
COCCn1c(C)cc(C2=NNC(=NC3CC3)SC2)c1C	-0.3	-6.2	92.3*	13.0	0.1	2.0	94.0*
O=C1/C(=C/c2cccnc2)Oc2cc(OCc3ccccc3Cl)ccc21	·	·	·	-8.0	·	·	·
Cc1cnc(NC(=O)COc2ccccc2Cl)s1	-1.0	-3.4	63.5*	-3.8	-0.5	3.0	?
CCn1c(C)nc2cc(-c3nc4n(n3)Cc3ccccc3-4)ccc21	-5.9	·	94.2*	2.4	-3.6	-4.2	95.6*
CC(=O)c1sc2c(c1OC(=O)c1ccc(Cl)cc1Cl)c(=O)n(-c1ccccc1)c(=S)n2-c1ccccc1	-1.2	20.3	75.8*	-11.2	0.0	2.2	62.4*
Cc1ccc(NC(=O)C2CCN(C(=O)c3ccccc3C)CC2)nc1	-0.5	6.2	-15.4	-7.8	?	·	·
C(=C\c1ccc2ccccc2n1)/c1ccccc1	i	-9.3	57.7*	-27.5	14.9	4.0	25.1
Cn1c(=O)c2cc(NC(=O)NCc3ccc(F)cc3)ccc2n1Cc1cccc(C(F)(F)F)c1	-0.1	16.8	·	·	·	·	·
O=C(CC(c1ccccc1)c1ccccc1O)NCc1ccccc1 (stereo unspecified)	0.7	-2.8	-31.1	-8.8	-0.8	2.8	·
Cc1cc(C)n(CCN2CCN(C(=O)c3cccc(Cl)c3)CC2)n1	·	·	·	-9.0	·	·	·
O=C(COc1ccccc1Cl)Nc1ccc(CN2CCCCC2)cc1	-0.3	-2.4	65.9*	-1.3	-0.1	-2.1	-24.1
O=C(Nc1ncnc2c1CCC2)c1ccc2ccccc2c1	·	·	·	-7.0	·	·	·
O=C(O)c1ccc(N/N=C/c2ccc3nccnc3c2)cc1	-3.1	-32.7	83.8*	i	-1.8	-1.2	85.2*
Clc1ccc2nc(SCc3nnc(-c4ccccc4)o3)[nH]c2c1	i	2.8	-11.2	-6.3	0.1	-1.2	·
Nc1nc(-c2nonc2N)no1	0.7	-3.2	70.9*	-16.2	-1.3	-1.7	-20.3
CC(=O)NCCc1nc2ccccc2n1CCc1ccccc1	-0.2	2.8	4.5	-17.1	-1.4	-4.7	·
Cc1noc(-c2sccc2NC(=O)CSc2nc3ccccc3o2)n1	·	·	·	-16.0	·	·	·
COc1cc(SC)ccc1C(=O)Nc1nc2ccccc2[nH]1	-0.2	5.1	96.1*	5.3	-0.1	-7.2	97.7*
C[C@@H]1O[C@@H](O[C@H]2C[C@@H](O)[C@]3(CO)[C@H]4[C@H](O)C[C@]5(C)[C@@H](C6COC(=O)C6)CC[C@]5(O)[C@@H]4CC[C@]3(O)C2)[C@H](O)[C@H](O)[C@H]1O (stereo partly specified)	1.2	4.0	58.7*	-2.4	0.2	-1.1	70.3*
CCOC(=O)COc1cccc2c(=O)n(CC(=O)NCc3ccc(F)cc3)ccc12	-0.3	-10.1	60.4*	-10.0	-0.2	-6.2	84.1*
O=C(N/N=C/c1cc2c(cc1Br)OCO2)c1cccnc1	0.2	-8.3	62.2*	·	-1.1	2.3	-14.1
C/C(=N\NC(N)=O)c1ccccc1	i	6.7	72.3*	·	-0.6	2.5	-7.0
COCCCN=C1NN=C(c2cc(C)n(Cc3ccco3)c2C)CS1	-0.2	1.6	68.0*	-2.2	-0.6	3.9	81.9*
